Reference: PubChem BioAssay (NCI)
Compounds without any hit were thinned out: in the full panel of roughly 83,000, 20% have a hit.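 Each cell line was grown in a 96-well plate and treated with one concentration of compound for 48 hours. Values below 10 were considered active.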 A number with no mark means an inactive call. The source made the active and inactive calls.

Experiments:
Experiment in all cases: NCI-60 one-dose screen, 48 h (100 = growth as untreated, 0 = no growth, -100 = all killed)
NCI-H23 lung = conditions: 10 µM unless noted
NCI-H226 lung = conditions: 10 µM unless noted
NCI-H322M lung = conditions: 10 µM unless noted
HOP-62 NSCLC = conditions: 10 µM unless noted
NCI-H460 lung = conditions: 10 µM unless noted
786-0 renal = conditions: 10 µM unless noted
MDA-MB-231 breast = conditions: 10 µM unless noted
SF-268 CNS = conditions: 10 µM unless noted
SF-539 CNS = conditions: 10 µM unless noted
HCT-15 colon = conditions: 10 µM
U251 CNS = conditions: 10 µM unless noted
PC-3 prostate = conditions: 10 µM unless noted
SK-MEL-28 melanoma = conditions: 10 µM unless noted
SN12C renal = conditions: 10 µM unless noted
HS 578T breast = conditions: 10 µM unless noted
NCI/ADR-RES ovarian = conditions: 10 µM unless noted
SW-620 colon = conditions: 10 µM unless noted
MCF7 breast = conditions: 10 µM unless noted
HCT-116 colon = conditions: 10 µM unless noted
KM12 colon = conditions: 10 µM unless noted

Row | Structure (SMILES) | growth (NCI-H23 lung) | growth (NCI-H226 lung) | growth (NCI-H322M lung) | growth (HOP-62 NSCLC) | growth (NCI-H460 lung) | growth (786-0 renal) | growth (MDA-MB-231 breast) | growth (SF-268 CNS) | growth (SF-539 CNS) | growth (HCT-15 colon) | growth (U251 CNS) | growth (PC-3 prostate) | growth (SK-MEL-28 melanoma) | growth (SN12C renal) | growth (HS 578T breast) | growth (NCI/ADR-RES ovarian) | growth (SW-620 colon) | growth (MCF7 breast) | growth (HCT-116 colon) | growth (KM12 colon)
1 | O=c1cc[nH]c(=O)o1 | 105% | 98.4% | 105% | 102% | 106% | 98.7% | 117% | 99.9% | 104% | 104% | 102% | 98% | 111% | 105% | 120% | 111% | 107% | 96.9% | 98.1% | 103%
2 | CO[C@@H](c1ccccc1Cl)[C@H](C)OC(N)=O | 93.7% | 96.4% | 95.1% | 96.1% | 105% | 98.7% | 102% | 97.4% | 96.6% | 96.9% | 94.1% | 98.1% | 102% | 106% | 99.9% | 103% | 100% | 102% | 97.2% | 109%
3 | C[C@]12CC[C@H]3[C@@H](C[C@@H]4N=C(c5ccc(O)cc5)S[C@@]45C[C@H](O)CC[C@]35C)[C@@H]1CC[C@@H]2O | 74.7% | 110% | 92.8% | 46.7% | 41.9% | 8.35% (active) | 56.2% | 48.6% | 8.02% (active) | 29.5% | 20.1% | 49.5% | 53.3% | 96.7% | 4.16% (active) | 76.8% | 71.7% | 42.6% | 43.8% | 60.8%
4 | O=C(CI)Nc1ccc(Br)cc1 | 32% | 69.7% | 95.4% | -62.7% (active) | 95.3% | 91.3% | 44.2% | 75.8% | 95.8% | 1.13% (active) | -18.8% (active) | 87.3% | 109% | 15.7% | 132% | 100% | -86.7% (active) | 32.4% | -69.9% (active) | 88.1%
5 | O=CN1N=C(c2ccc3c(c2)OCO3)CC1c1sc(N(CCCl)CCCl)nc1Cl (centres undefined) | 101% | 95.9% | 75.1% | 93% | 105% | 87.8% | 89.9% | 93.7% | 102% | 99.5% | 98.6% | 88.2% | 101% | 94.8% | 79.8% | 101% | 92.9% | 88.9% | 83.8% | 93.9%
6 | ClCCN(CCCl)c1ccc(C=NCCc2c[nH]c3ccccc23)cc1 | 71.7% | -10.5% (active) | 111% | 73.1% | 22.6% | 63.4% | 98.8% | 72.2% | 71.8% | 90.3% | 72.6% | 57% | 108% | 62.7% | 89.8% | 76.2% | 84.4% | 56% | 79% | 101%
7 | CNC(=O)Oc1cccc(N(C)C)c1 | 106% | 93.3% | 102% | 101% | 105% | 102% | 93% | 106% | 100% | 103% | 99.1% | 97.2% | 111% | 94.6% | 108% | 107% | 104% | 94.1% | 113% | 104%
8 | COc1ccc(C2=NN(c3ccccc3)C(c3sc(N(CCCl)CCCl)nc3Cl)C2)cc1 (centres undefined) | 76.7% | 76.2% | 92.7% | 80.1% | 99% | 103% | 68.4% | 86.8% | 104% | 97.9% | 94.4% | 69.5% | 97.9% | 90.5% | 80.9% | 95.7% | 92.5% | 87.3% | 67% | 81.4%
9 | C1CNC2CCCC2C1 (centres undefined) | 108% | 98.1% | 104% | 102% | 108% | 105% | 118% | 104% | 102% | 99.2% | 105% | 101% | 111% | 111% | 111% | 109% | 103% | 99.7% | 108% | 97%
10 | COc1cc(C2=NN(c3ccccc3)C(c3sc(N(CCCl)CCCl)nc3Cl)C2)cc(OC)c1OC (centres undefined) | 92.5% | 81.8% | 91.4% | 79.7% | 91.6% | 91.8% | 85.6% | 80.7% | 110% | 97.5% | 85.6% | 73.9% | 99.1% | 79.9% | 85.8% | 93.8% | 97.2% | 86.6% | 80.3% | 82.8%
11 | c1ccc2nc(OCCN3CC3)ccc2c1 | 74.2% | 83.1% | 94% | 76.8% | 72.3% | 84.2% | 75% | 96.6% | 97.5% | 86.5% | 85.1% | – | 111% | 79.9% | 98.3% | 89.2% | 64.8% | 71.4% | 25% | 80.3%
12 | Nc1c(Br)cc2c3c(cccc13)-c1ccccc1-2 | 61.7% | 89.3% | 91.2% | 82.9% | 88.4% | 94.9% | 48.7% | 87.7% | 77.7% | 49.3% | 60.1% | 47.4% | 99.7% | 90.4% | 50% | 83.4% | 90.4% | 38.7% | 81.4% | 57.4%
13 | N#C[Se]CCN1C(=O)C2C(C1=O)[C@H]1C=C[C@@H]2S1 (some centres undefined) | -11.7% (active) | -54.6% (active) | -1.58% (active) | -63.3% (active) | 2.86% (active) | -30.5% (active) | -40.5% (active) | -45.2% (active) | -70.5% (active) | -4.75% (active) | -56.9% (active) | 5.36% (active) | -19.2% (active) | -18.8% (active) | -10.3% (active) | -10.7% (active) | 42.9% | 5.71% (active) | -35.4% (active) | 15.2%
14 | Cc1cc([N+](=O)[O-])c(Cl)cc1NS(=O)(=O)c1ccccc1 | 76.5% | 64.7% | 85.4% | 90% | 73.2% | 60.1% | 108% | 90.3% | 60.6% | 73.1% | 80.9% | 81.2% | 76% | 78.1% | 72.5% | 78.7% | 93.9% | 73.9% | 87.3% | 80.8%
15 | CC1=C(SCCC(=O)OCC(=O)NCCC[Te]c2ccccc2)C(=O)c2ccccc2C1=O | -33.6% (active) | -4.17% (active) | -13.3% (active) | -49.1% (active) | -43.1% (active) | 23.2% | -34.5% (active) | -13.1% (active) | -60.3% (active) | 10.4% | -5.81% (active) | -9.1% (active) | -11.4% (active) | 7.58% (active) | -16.9% (active) | -10.5% (active) | 22.1% | 3.85% (active) | -12.9% (active) | 2.96% (active)
16 | Fc1ccc(C2=NN(c3ccccc3)C(c3sc(N(CCCl)CCCl)nc3Cl)C2)cc1 (centres undefined) | 85.4% | 74.1% | 82.3% | 78% | 90.7% | 92.2% | 69% | 86.5% | 101% | 94.3% | 85.9% | 68.2% | 111% | 86.9% | 74.5% | 92.3% | 84.4% | 72.2% | 68.2% | 81.1%
